# Laboratory results as given in PubChem BioAssay AID1423 (NMMLSC, 2008).
# Out of some 220,000 compounds screened, about 750 (0.34%) were called active. The list comes from a sample in which actives are over-represented; it also holds similar structures and randomly drawn compounds. A number with no mark means an inactive call. Cut-off read from the data, not from the text of the source: active = response below about 60% or above about 140%; inactive = in between.
# Target: Guanine nucleotide-binding protein G(o) subunit alpha (Homo sapiens) (UniProt P09471)
# Sequence (P09471 whole entry, looked up): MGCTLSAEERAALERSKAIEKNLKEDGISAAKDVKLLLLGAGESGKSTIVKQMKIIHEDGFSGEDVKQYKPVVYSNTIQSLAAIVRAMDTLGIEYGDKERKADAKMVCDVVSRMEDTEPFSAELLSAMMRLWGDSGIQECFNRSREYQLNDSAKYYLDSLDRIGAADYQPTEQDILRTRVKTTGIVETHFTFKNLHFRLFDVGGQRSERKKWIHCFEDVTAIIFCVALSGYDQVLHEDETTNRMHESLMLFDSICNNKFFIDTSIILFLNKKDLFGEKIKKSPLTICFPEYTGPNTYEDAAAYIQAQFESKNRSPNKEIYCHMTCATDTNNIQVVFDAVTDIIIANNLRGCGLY
# Assay: compounds changing RGS8 association with Galphao – biochemical, multiplexed bead flow cytometry, primary screen (AID 1423);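 note: Galphao activated as the GDP aluminium fluoride complex binding bead-coupled RGS8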
# Settings: at 10 µM, actives lie on both sides
row,Compound,response (percent of control binding)
1,Cc1cccc(C)c1NC(=O)Nc1ccccc1-n1ccnc1,101%
2,COc1ccc(OC)c(/C=N/NC(=O)CSc2nnc(C)n2-c2ccccc2)c1,95.2%
3,COc1ccccc1-n1cn[nH]c1=S,102%
4,CCN(CC(=O)NCc1cccs1)C(=O)c1ccccc1F,99.2%
5,COc1ccccc1C(=O)n1nc(-c2ccccc2)nc1N,101%
6,COc1ccc(CC(=O)n2nc(-c3cccnc3)nc2N)cc1,101%
7,Oc1ccc2ccccc2c1N=Nc1nccs1,99.8%
8,COc1ccccc1CCNC(=O)CSc1nnc2ccc(-c3cccnc3)nn12,92.2%
9,COc1ccc(S(=O)(=O)N2CCCCCC2)cc1C(=O)OCC(=O)Nc1cc(C)on1,100%
10,Cn1nc(-c2ccccc2)c(CO)c1Sc1ccccc1,95.1%
11,COc1ccc(N2C(=O)CNC2=S)cc1,102%
12,Cc1ncn2cc(-c3ccc(Cl)cc3Cl)[nH]c(=O)c12,102%
13,CCNC(=O)NC(=O)C(C)OC(=O)C1CCN(S(=O)(=O)c2ccccc2F)CC1 (stereo unspecified),106%
14,Cc1ccc(Cn2c(SCC(=O)N/N=C/c3ccccc3OCC(=O)O)nc3ccccc32)cc1,104%
15,O=C(CCCl)Nc1ccc(S(=O)(=O)NCc2ccco2)cc1,98.5%
16,O=C(CSc1nnc(-c2cccs2)n1Cc1ccccc1)N1CCc2ccccc2C1,97%
17,COc1ccc(C2C(C#N)=C(N)N(c3ncn[nH]3)C3=C2C(=O)CCC3)cc1 (stereo unspecified),100%
18,N#Cc1nc(COc2ccc(-c3ccccc3)cc2)oc1NCc1cccnc1,167% [activator] (active)
19,Cc1ccc2c(N)c(C(=O)c3ccccc3)sc2n1,104%
20,Nc1ccc(C(=O)OCC(=O)NC2CCCc3ccccc32)cc1[N+](=O)[O-] (stereo unspecified),101%
21,O=C(CSc1nnc2n1CCCN2)c1ccccc1,104%
22,Nc1ccc(C(=O)OCC(=O)NC2CCS(=O)(=O)C2)cc1[N+](=O)[O-] (stereo unspecified),6.98% (active)
23,O=C(Cn1nnc(-c2ccccc2)n1)N/N=C/c1ccc(-c2ccc(Cl)cc2)o1,101%
24,O=C(Nc1ccn(Cc2ccccc2)n1)c1cccc(F)c1,103%

row,Compound,response (percent of control binding)
1,COc1cccc2c(N/N=C/c3ccco3)cc(C)nc12,96.9%
2,O=C(CN1CCCCCC1)N1c2ccccc2Sc2ccc(C(F)(F)F)cc21,107%
3,COc1cc(/C=C/C(=O)N2c3ccccc3Sc3ccc(C(F)(F)F)cc32)cc(OC)c1OC,101%
4,Cc1ccc(-n2c(O)c(C=Nc3ccc(S(=O)(=O)Nc4ncccn4)cc3)c3ccccc3c2=O)cc1C,102%
5,COC(=O)c1cc(NC(=O)C2C3C=CC(C3)C2C(=O)O)cc(C(=O)OC)c1 (stereo unspecified),100%
6,Cc1ccc(C(=O)C(=S)N2CCOCC2)cc1,110%
7,CC(=O)c1c(C)[nH]c(C(=O)OCC(=O)Nc2sc3c(c2C#N)CCCC3)c1C,101%
8,CCCc1ccc(C(=O)[C@@H]2[C@@H](C(C)=O)N3c4ccc(F)cc4C=C[C@@H]3[C@@]23C(=O)Nc2ccccc23)cc1,94.4%
9,C=CCNC(=O)COC(=O)c1ccccc1C(=O)N(C)C1CCCCC1,103%
10,O=C(Cc1ccccc1)NCC1OCCc2ccccc21 (stereo unspecified),100%
11,Oc1ccc(N=Nc2nccs2)c(O)c1,6.26% (active)
12,Cc1ccc(Cn2ccc(NC(=O)c3cc(C(C)C)on3)n2)cc1,55.8% (active)
13,O=C(CC1SC(=Nc2ccccc2F)N(CCN2CCOCC2)C1=O)Nc1ccc(F)cc1F (stereo unspecified),97.3%
14,Cn1c(=NC(=O)C2CC2)sc2cc(F)cc(F)c21,96.6%
15,Cc1nc2cc(NC(=O)Nc3cccc(F)c3)ccc2n1C,97.9%
16,COc1ccc(CNC(=O)C2CCC(CNc3c(N4CCOCC4)c(=O)c3=O)CC2)cc1 (stereo unspecified),103%
17,CCCn1nnnc1NC(=O)COc1ccc(Cl)cc1C,11.9% (active)
18,Cc1noc(C)c1S(=O)(=O)N(C)Cc1ccccc1,98%
19,COc1ccc(CC(=O)N/N=C(\C)c2ccccn2)cc1,72.6%
20,O=C(NCc1ccc(F)cc1)C1CCC(CNc2c(N3CCOCC3)c(=O)c2=O)CC1 (stereo unspecified),8.33% (active)
21,CONC(=O)c1cc(OCC(F)(F)F)ccc1OCC(F)(F)F,103%
22,Cc1nc(N2CCOCC2)nc2c1CCCC2,99.2%
23,Cc1ccc(N2C(=O)C3CC3C2=O)cc1 (stereo unspecified),101%
24,Cc1nc(Nc2ccc(S(=O)(=O)N3CCCC3)cc2)c2nnn(Cc3ccccc3)c2n1,101%

row,Compound,response (percent of control binding)
1,COc1ccc(CCC(=O)OCC(=O)Nc2ccc(C)c(S(=O)(=O)N(C)C)c2)cc1,57.7% (active)
2,O=C(CCSc1ccccc1)N1CCN(c2ccccc2F)CC1,99.9%
3,OC(c1nc2ccccc2[nH]1)C(O)C(O)C(O)c1nc2ccccc2[nH]1 (stereo unspecified),100%
4,O=C1CCC/C(=N\NC(=O)NC2CCCCC2)C1,100%
5,CC(C)NC(=O)c1ccc(Sc2ccccc2)c([N+](=O)[O-])c1,103%
6,Cc1ccc(S(=O)(=O)CC(=O)Nc2c(C)n(C)n(-c3ccccc3)c2=O)cc1,97.4%
7,O=S(=O)(c1ccc(Br)cc1)c1nc(-c2ccccc2)oc1NCc1cccnc1,103%
8,Cn1c(=O)c2c(n(Cc3ccccc3)c1=O)NC(=O)C2CC(=O)N1CCc2ccccc2C1 (stereo unspecified),12.1% (active)
9,COC(=O)c1c(NC(=O)CN2CCN(S(=O)(=O)c3ccccc3[N+](=O)[O-])CC2)sc2c1CCC(C)C2 (stereo unspecified),104%
10,CCC(=O)Nc1nc(OC)cc(OC)n1,100%
11,CCCCN1CCNC1=S,99.3%
12,CC(NC(=O)COC(=O)C1CCN(S(=O)(=O)c2ccccc2C(F)(F)F)CC1)c1ccccc1 (stereo unspecified),148% [activator] (active)
13,COc1ccc(CC(=O)N[C@@H](CCSC)c2nc3ccccc3[nH]2)cc1,106%
14,O=C(Nc1nnc(Cc2ccc(Cl)cc2)s1)c1ccncc1,101%
15,CC(C)(O)C#Cc1ccc(C(=O)N2CCC(C(N)=O)(N3CCCCC3)CC2)cc1,100%
16,Cc1onc(-c2ccc(Cl)cc2)c1-c1ccnn1S(=O)(=O)c1ccc(Cl)cc1,98.9%
17,O=C1C2N=NN(CC(=O)N3N=C(c4cccc5ccccc45)CC3c3ccccc3)C2C(=O)N1c1ccccc1 (stereo unspecified),90.3%
18,CCOc1cc2[nH]c(=S)n(CCN3CCCCC3C)c(=O)c2cc1OCC (stereo unspecified),111%
19,CCOC(=O)C1CCCN(C(=O)/C=C/c2ccc(OC)cc2)C1 (stereo unspecified),100%
20,CC(NC(=O)C1CCC(CNc2c(N3CCOCC3)c(=O)c2=O)CC1)c1ccccc1 (stereo unspecified),99.7%
21,COc1ccc(C(=O)NNS(=O)(=O)c2ccc(C)cc2)cc1,101%
22,O=C(CSc1ncn[nH]1)Nc1nsc(-c2ccccc2)n1,79%
23,O=C(OCC1O[C@@H](OC(=O)c2cc(O)c(O)c(O)c2)[C@@H](OC(=O)c2cc(O)c(O)c(O)c2)[C@@H](OC(=O)c2cc(O)c(O)c(O)c2)[C@@H]1OC(=O)c1cc(O)c(O)c(O)c1)c1cc(O)c(O)c(O)c1 (stereo partly specified),46.9% (active)
24,O=C(COc1ccccc1)N1CCc2ccccc2C1,101%

row,Compound,response (percent of control binding)
1,O=C(COC(=O)/C=C/c1ccc2c(c1)OCO2)NC1CCS(=O)(=O)C1 (stereo unspecified),99.8%
2,COc1ccc(NC(=S)N2CCc3cc(OC)c(OC)cc3C2)cc1,103%
3,O=C(N/N=C/c1cccc([N+](=O)[O-])c1)c1ccncc1,99.5%
4,CC(=O)Nc1nc(N(C)C)nc(N(C)C)n1,25.1% (active)
5,COc1ccc(C(=O)NNc2cc(C)nc(NNC(=O)c3ccc(OC)cc3)n2)cc1,54% (active)
6,O=C(COc1nc2ccccc2nc1N1CCOCC1)NCC(F)(F)F,86%
7,O=C(COC(=O)/C(=C/c1cccs1)c1cccs1)NCc1ccccc1Cl,85.8%
8,CC(=O)Nc1ccc(N2C(=O)CCC2=O)cc1C,100%
9,CCOC(=O)C1Sc2[nH]c(=O)sc2C(c2ccc(Cl)cc2)C1C(=O)OCC (stereo unspecified),7.38% (active)
10,Cc1ccc(N2C(=O)C3C(c4ccccc4)(C2=O)C3(c2ccccc2)c2ccccc2)cc1 (stereo unspecified),23.3% (active)
11,COc1ccc(C(=O)COC(=O)COc2ccc(C)c(C)c2)cc1,102%
12,COCCCN1C(=O)C(=O)/C(=C(/O)c2ccc3c(c2)CC(C)O3)C1c1cccnc1 (stereo unspecified),89.7%
13,COc1cc(OC)cc(C(=O)NCCSCc2ccco2)c1,97.9%
14,O=Cc1ccc(OCc2cn3ccccc3n2)cc1,101%
15,CC1CC(C)(C)n2c(O)c(N=NC(N)=S)c3cccc1c32 (stereo unspecified),100%
16,N/C(=N\S(=O)(=O)c1ccc(Cl)cc1)N1CCOCC1,98.4%
17,COc1ccc(N=C(C)c2sc3ccccc3c2O)cc1,97.2%
18,COc1ccc(C(=O)COC(=O)c2ccc3ccccc3n2)cc1,28.9% (active)
19,Cc1ccccc1OCC(O)CN1CCN(c2ccccn2)CC1 (stereo unspecified),99.3%
20,Cc1cc2nc(C)n(CCCNC(=O)Nc3ccccc3)c2cc1C,170% [activator] (active)
21,CCc1nnc(NC(=O)CCCSc2nc3ccccc3[nH]2)s1,101%
22,O=C(C1CC1)N1N=C2CCCCC2C1(O)C(F)(F)F (stereo unspecified),100%
23,CCCn1cc(SCC(N)=O)c2ccccc21,90.4%
24,O=C1C2C3C=CC(C4CC34)C2C(=O)N1c1nccs1 (stereo unspecified),101%
